Values joined by “and” are separate entries in the source; they are usually repeats but may differ in a detail not shown here. Equal entries are not always repeated. About 79,000 compounds went through this panel and 15% of them were active in at least one assay; those are over-represented in the sample as a whole. Some structures have more than one record in an assay (separate samples or runs), and their calls can disagree. Active and inactive are the calls of the source. Rule as the data show it: active = growth inhibition above about 70%; inactive = the rest.

The test can be described thus: NCI Yeast Anticancer Drug Screen. Data for the bub3 strain (AID 167). To be noted: S. cerevisiae bub3 mutant strain, at 5.0 µM (retest, dose inferred, filed as 0.5), stronger effect = higher value. A digest of the protocol:
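Yeast carrying a defined mutation is treated with each compound, and growth is compared with that of vehicle-exposed cells to give inhibition.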
As to `Oc1c(Cl)cc(Cl)cc1Cc1cc(Cl)cc(Cl)c1O`, the growth inhibition is 88% (active) and 74% (active).

Consider `COc1cc(OC)c(OC)cc1/C=C\c1ccnc2ccccc12`, for which the growth inhibition was 6% (inactive).

In the case of `CC(C)C1=CC23CCC4C(C)(C(=O)O)CCCC4(C)C2CC1C1C(=O)OC(=O)C13` (stereo not drawn), the growth inhibition was 90% (active).

In the case of `CN(C)c1nc(N)c(C#N)c(C#N)c1C#N`, the growth inhibition is 9% (inactive).

Consider `C/C(=N\NC(=S)N1CCN(c2ccccn2)CC1)c1nccs1`, for which the growth inhibition was 73% (active).

On to `CCCCCCCCCCCCCCCCCCOCC(COP(=O)([O-])OCC[N+](C)(C)C)OC` (stereo not drawn), for which the growth inhibition was -16% (inactive).

With `COc1ccc2nc(C)cc(NCCCCCCCCCNc3cc(C)nc4ccc(OC)cc34)c2c1`, the growth inhibition is -40% (inactive).

With `CC1CC[P+](c2ccccc2)(c2ccccc2)c2c1ccc1ccccc21` (stereo not drawn), the growth inhibition was 67% (inactive).

`CC(C)C1=C(O)C2=C(C(=O)C1=O)C1(C)CCCC(C)(C)C1CC2O` (stereo not drawn): the growth inhibition was 75% (active).

As to `CC(=O)[O-].[O-]c1c(Cl)cc(Cl)cc1/C=N/Nc1ccccn1.[Zn+2]`, the growth inhibition was -4% (inactive).

For the compound `O=C(c1ccccc1)C(c1ccccc1)C(O)c1ccc([N+](=O)[O-])cc1` (stereo not drawn), the growth inhibition is 19% (inactive) and 1% (inactive).

As for `Clc1nc(Cl)c(Cl)c(Cl)n1`, the growth inhibition was 23% (inactive).

Take `COc1cccc2c1C(=O)c1c(O)c3c(c(O)c1C2=O)C[C@@](O)(C(C)=O)C[C@@H]3OC1CC(N(C)C)C(O)C(C)O1` (stereo partly drawn): the growth inhibition is 99% (active).

As for `CN1C(c2ccccc2)CC(=NOCc2ccccc2)CC1c1ccccc1` (stereo not drawn), the growth inhibition was 78% (active).

As for `Cc1ccc(NCCN(C)C)c2c(=O)c3cc(O)ccc3sc12`, the growth inhibition is 4% (inactive).

Take `N#CC1(C2SCCS2=O)C2=C(C(=O)c3ccccc3C2=O)N2CCCC21` (stereo not drawn): the growth inhibition is 33% (inactive).

Consider `CCN(CC)CCC(=O)/C=C/c1ccccc1`, for which the growth inhibition was 58% (inactive).

Regarding `CC1(O)Cc2c(O)c3c(c(O)c2CC1O)C(=O)C=CC3=O` (stereo not drawn), the growth inhibition is 1% (inactive).

In the case of `Cc1ccc2c(c1)C1(C)OC(C=CC1=O)O2` (stereo not drawn), the growth inhibition was 97% (active).

As for `Fc1cccc(CSC(=S)Nc2ccc(F)c(F)c2)c1`, the growth inhibition is -2% (inactive).

Take `CCN(CCO)CCNc1ccc(C)c2sc3ccccc3c(=O)c12`: the growth inhibition was 6% (inactive).

Turning to `Cc1n(-c2ccccc2)c2c([n+]1Cc1ccc([N+](=O)[O-])cc1)C(=O)c1ccccc1C2=O`, the growth inhibition was -6% (inactive).

On to `CC(=O)OC1COC(n2c(N)c(C#N)c(-c3ccccc3)c(C#N)c2=S)C(OC(C)=O)C1OC(C)=O` (stereo not drawn), for which the growth inhibition was -11% (inactive) and 4% (inactive).

Take `O=c1[nH]c2cc([N+](=O)[O-])ccc2nc1/C=C(\O)c1ccc([N+](=O)[O-])cc1`: the growth inhibition is 11% (inactive).

Take `Cc1n(Cc2ccccc2)c2c([n+]1C)C(=O)c1ccccc1C2=O`: the growth inhibition was 72% (active).

Consider `CS(=O)(=O)OCCN(CCOS(C)(=O)=O)c1ccc(C=Nc2ccc(-c3csc(Cc4ccccc4)n3)cc2)c(Cl)c1`, for which the growth inhibition was -35% (inactive).

For `CCCCCCCCCCS(=O)CC(CO)NC(=O)/C=C/c1c(C)[nH]c(=O)[nH]c1=O` (stereo not drawn), the growth inhibition was 50% (inactive).

Regarding `C/C(=N\O)c1cc(Br)cc([N+](=O)[O-])c1O`, the growth inhibition was 4% (inactive).

In the case of `COc1cc2c(c(OC)c1OC)-c1ccc(SC)c(=O)cc1C(NC(=O)c1ccccc1)CC2` (stereo not drawn), the growth inhibition was -29% (inactive).

As to `COc1cccc2c1C(=O)c1c(O)c3c(c(O)c1C2=O)C[C@@](O)(C(C)=O)C[C@@H]3OC1CC(O)C(O)C(C)O1` (stereo partly drawn), the growth inhibition is 34% (inactive).

As for `CCCCCCCc1c(Cl)nc(Cl)nc1Cl`, the growth inhibition is 4% (inactive).

In the case of `O=C1/C(=C/c2ccc(Cl)cc2)CNC/C1=C\c1ccc(Cl)cc1`, the growth inhibition was 90% (active) and 46% (inactive).

For `O=C1C(Cl)=C(N2CCN(C3=C(Cl)C(=O)c4ccccc4C3=O)CC2)C(=O)c2ccccc21`, the growth inhibition was 39% (inactive).

In the case of `O=C1c2ccccc2-n2c1nc1ccccc1c2=O`, the growth inhibition is 32% (inactive).

Take `Nc1ccc(Cn2ccc3c4c(N)nc(N)nc4ccc32)cc1`: the growth inhibition was -10% (inactive).

Take `Nc1nc(N)c2c(Cl)c(CNc3ccc(Cl)c(Cl)c3)ccc2n1`: the growth inhibition is 74% (active).

Turning to `Cc1cc(NCCCCCCCNc2cc(C)nc3cc([N+](=O)[O-])ccc23)c2ccc([N+](=O)[O-])cc2n1`, the growth inhibition is 1% (inactive).

Regarding `CCCCCCCCCCCCCCCCCC(=O)NCCO`, the growth inhibition is 4% (inactive).

Values taken from PubChem BioAssay (NCI).
